Laboratory results taken from PubChem BioAssay (Tox21).
Results filed as inconclusive are left out. Activity calls are given as the source filed them. Unless noted, calls come from the whole dose curve; as a rule, active = well fitted curve in the direction sought with a large enough effect in the repeat runs; inconclusive = weak or mixed curves; inactive = no such curve, though single readings can be large; an effect the other way counts as inactive or inconclusive.

Assays:
[1] = qHTS assay to identify aromatase inhibitors - cell viability counter screen (AID 743084);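 note: cells stimulated with testosterone during compound exposure; nearly all actives have a fitted effect of over 55% in size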; note: potency is the fitted concentration of half-maximal effect
[2] = qHTS assay to identify small molecule that activate the aryl hydrocarbon receptor (AhR) signaling pathway - cell viability counter screen (AID 743086); note: nearly all actives have a fitted effect of over 45% in size; note: potency is the fitted concentration of half-maximal effect
How it was run: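 HepG2-AhR-luc (HG2L7.5c1) cells, 4000/well, treated 24 h at 37 C with compound; viability measured as CellTiter-Fluor fluorescence after 30 min in the same wells as the luciferase read.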

[3] = target: Peroxisome proliferator-activated receptor gamma (Homo sapiens) (UniProt P37231); test: qHTS assay to identify small molecule agonists of the peroxisome proliferator-activated receptor gamma (PPARg) signaling pathway (AID 743094; active = well fitted activation curve with a large enough effect in the signal ratio in the repeat runs, not every such curve was filed as active; the % refers to the signal ratio)
How it was run: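 Fluorescence-based beta-lactamase readout in HEK293H PPARg UAS-bla cells after 17 h compound exposure (37C) and 1 h B/G FRET substrate incubation at room temperature.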

[4] = target: Peroxisome proliferator-activated receptor gamma (Homo sapiens) (UniProt P37231); test: qHTS assay to identify small molecule antagonists of the peroxisome proliferator-activated receptor gamma (PPARg) signaling pathway (AID 743191; calls by dose curve; note: series mostly up to about 63 µM; nearly all actives have a fitted effect of over 30% in size)
How it was run: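 GeneBLAzer PPARg UAS-bla HEK293H cells, 5 h post-plating, exposed to compounds 17 h at 37C. LiveBLAzer B/G FRET substrate added for 1 h at room temperature; beta-lactamase reporter read by fluorescence intensity.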

[5] = qHTS assay to identify small molecule antagonists of the peroxisome proliferator-activated receptor gamma (PPARg) signaling pathway - cell viability counter screen (AID 743194); note: nearly all actives have a fitted effect of over 55% in size
How it was run: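 Cytotoxicity counter screen in PPARg-bla HEK293H cells, same wells as reporter assay. Compounds plus 50 nM rosiglitazone (final) for 17 h at 37 C, then viability read by CellTiter-Glo luminescence.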

[6] = qHTS assay for small molecule agonists of the antioxidant response element (ARE) signaling pathway (AID 743202; active = well fitted activation curve with a large enough effect in the signal ratio in the repeat runs, not every such curve was filed as active; the % refers to the signal ratio; note: potency is the fitted concentration of half-maximal effect)
How it was run: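 HepG2 ARE-bla reporter line, 2,000 cells/well; 5 h preincubation 37 C/5% CO2; compound (DMSO) 16 h 37 C; B/G FRET substrate 2 h RT; fluorescence intensity.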

[7] = qHTS assay for small molecule agonists of the antioxidant response element (ARE) signaling pathway - cell viability counter screen (AID 743203; calls by dose curve; note: nearly all actives have a fitted effect of over 55% in size)
How it was run: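 Parallel cytotoxicity read-out for the ARE-bla screen: HepG2 reporter cells, 16 hrs with compounds, then CellTiter-Glo luminescence.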

[8] = qHTS assay for small molecule activators of the heat shock response signaling pathway - cell viability counter screen (AID 743209); note: nearly all actives have a fitted effect of over 50% in size; note: potency is the fitted concentration of half-maximal effect
How it was run: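 To flag cytotoxic compounds, HSE-bla HeLa cells plated at 1500 cells/well were dosed for 5 h at 37 C, followed by the reporter FRET read and then CellTiter-Glo, with luminescence recorded 30 min after reagent addition.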

[9] = qHTS assay for small molecule activators of the heat shock response signaling pathway (AID 743210; active = well fitted activation curve with a large enough effect in the signal ratio in the repeat runs, with a control signal flat, not every such curve was filed as active; the % refers to the signal ratio;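 note: HeLa cells with beta-lactamase reporter driven by heat shock elements; series mostly up to about 63 µM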)
How it was run: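 Beta-lactamase reporter read-out: FRET substrate fluorescence after 2.5 h at RT, following 5 h compound treatment at 37 C of HeLa cells carrying HSE-driven bla reporter; quantitative HTS format.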

[10] = qHTS assay to identify small molecule agonists of the peroxisome proliferator-activated receptor delta (PPARd) signaling pathway - cell viability counter screen (AID 743211); note: nearly all actives have a fitted effect of over 55% in size
How it was run: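 In the same wells used for beta-lactamase reporter measurement, cytotoxicity is scored by CellTiter-Glo. HEK293H PPARd-bla cells receive compound for 17 h at 37C following a 5 h settling period.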

[11] = target: Peroxisome proliferator-activated receptor delta (Homo sapiens) (UniProt Q03181); test: qHTS assay to identify small molecule agonists of the peroxisome proliferator-activated receptor delta (PPARd) signaling pathway (AID 743212; calls by dose curve)
How it was run: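 Read-out: beta-lactamase FRET fluorescence after 2 h room-temperature incubation with LiveBLAzer B/G substrate. Cells were HEK293H carrying a UAS-bla reporter for PPARd, treated at 37 C with DMSO-dissolved compounds.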

[12] = qHTS assay to identify small molecule antagonists of the peroxisome proliferator-activated receptor delta (PPARd) signaling pathway - cell viability counter screen (AID 743213); note: nearly all actives have a fitted effect of over 50% in size; note: potency is the fitted concentration of half-maximal effect
How it was run: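 PPARd-bla HEK293H cells (3000/well) got compound plus 300 nM L165041 agonist for 17 h at 37 C. Viability in the same wells came from CellTiter-Glo luminescence after 30 min at room temperature.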

[13] = target: Peroxisome proliferator-activated receptor delta (Homo sapiens) (UniProt Q03181); test: qHTS assay to identify small molecule antagonists of the peroxisome proliferator-activated receptor delta (PPARd) signaling pathway (AID 743215; active = well fitted inhibition curve with a large enough effect in the signal ratio in the repeat runs, not every such curve was filed as active; the % refers to the signal ratio;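 note: cells stimulated with agonist L165041 at 300 nM final during compound exposure; series mostly up to about 62 µM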)
How it was run: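 Screen format: qHTS, antagonist mode. HEK293H PPARd-bla cells received compound and 300 nM L165041 (final), 17 h, 37 C. Beta-lactamase detected via FRET substrate fluorescence, 2 h, room temperature.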

[14] = qHTS assay to identify small molecule agonists of the farnesoid-X-receptor (FXR) signaling pathway - cell viability counter screen (AID 743218); note: nearly all actives have a fitted effect of over 45% in size
How it was run: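 Same-well cytotoxicity check on FXR-UAS-bla HEK 293T cells: 5 h attachment, 16 h compound at 37 C, CellTiter-Glo luminescence read at room temperature after 30 min.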

[15] = qHTS assay to identify small molecule antagonists of the farnesoid-X-receptor (FXR) signaling pathway - cell viability counter screen (AID 743221; active = well fitted cell-killing curve with a large enough effect in the repeat runs, not every such curve was filed as active; note: nearly all actives have a fitted effect of over 50% in size)
How it was run: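 Here viability was scored by luminescence after CellTiter-Glo addition to wells already read for beta-lactamase. Prior treatment: compound plus CDCA (50 uM final), 16 h, 37 C, HEK 293T FXR-bla cells.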

[16] = target: Vitamin D3 receptor (Homo sapiens) (UniProt P11473); test: qHTS assay to identify small molecule agonists of the vitamin D receptor (VDR) signaling pathway (AID 743222; calls by dose curve)
How it was run: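 Using LiveBLAzer B/G FRET detection, agonism was scored in VDR-bla cells exposed overnight (16 h, 37C) to DMSO-dissolved compounds; substrate incubation was 2 h at room temperature.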

[17] = target: Vitamin D3 receptor (Homo sapiens) (UniProt P11473); test: qHTS assay to identify small molecule antagonists of the vitamin D receptor (VDR) signaling pathway (AID 743223; active = well fitted inhibition curve with a large enough effect in the signal ratio in the repeat runs, not every such curve was filed as active; the % refers to the signal ratio)
How it was run: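 Inhibition of agonist-driven VDR signalling is scored in VDR-bla cells: 3 nM final 1alpha,25-dihydroxyvitamin D3 plus compound, 16 h at 37C, then beta-lactamase detection by FRET substrate fluorescence after 2 h.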

[18] = target: Aryl hydrocarbon receptor (Homo sapiens) (UniProt P35869); test: qHTS assay to identify small molecule that activate the aryl hydrocarbon receptor (AhR) signaling pathway (AID 743085); note: nearly all actives have a fitted effect of over 15% in size; note: potency is the fitted concentration of half-maximal effect;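 for activation: HG2L7.5c1 human HepG2 liver cells with stably integrated DRE-driven firefly reporter; series mostly up to about 70 µM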
How it was run: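 Stably transfected human liver carcinoma cells (HG2L7.5c1; 20 DRE-firefly luciferase) were incubated 5 h, dosed, and kept 24 h at 37C. Agonism was scored from increased luciferase luminescence.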

[19] = target: Bile acid receptor (Homo sapiens) (UniProt Q96RI1); test: qHTS assay to identify small molecule antagonists of the farnesoid-X-receptor (FXR) signaling pathway (AID 743217; active = well fitted inhibition curve with a large enough effect in the signal ratio in the repeat runs, not every such curve was filed as active; the % refers to the signal ratio)
How it was run: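 Quantitative HTS, beta-lactamase reporter format: FXR-UAS-bla HEK 293T cells co-treated 16 h at 37 °C with compounds and 50 uM final chenodeoxycholic acid, then read by B/G FRET fluorescence.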

[20] = target: Bile acid receptor (Homo sapiens) (UniProt Q96RI1); test: qHTS assay to identify small molecule agonists of the farnesoid-X-receptor (FXR) signaling pathway (AID 743220; active = well fitted activation curve with a large enough effect in the signal ratio in the repeat runs, not every such curve was filed as active; the % refers to the signal ratio)
How it was run: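 FXR-UAS-bla HEK 293T cells carrying a UAS-driven beta-lactamase reporter were plated for 5 h at 37C/5% CO2, then exposed to DMSO-dissolved Tox21 10K compounds for 16 h at 37C. A LiveBLAzer B/G FRET substrate was loaded for 2 h at room temperature before fluorescence reading.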

Measured: Potency

Chain of Bile acid receptor (Homo sapiens) (Q96RI1 whole entry, looked up): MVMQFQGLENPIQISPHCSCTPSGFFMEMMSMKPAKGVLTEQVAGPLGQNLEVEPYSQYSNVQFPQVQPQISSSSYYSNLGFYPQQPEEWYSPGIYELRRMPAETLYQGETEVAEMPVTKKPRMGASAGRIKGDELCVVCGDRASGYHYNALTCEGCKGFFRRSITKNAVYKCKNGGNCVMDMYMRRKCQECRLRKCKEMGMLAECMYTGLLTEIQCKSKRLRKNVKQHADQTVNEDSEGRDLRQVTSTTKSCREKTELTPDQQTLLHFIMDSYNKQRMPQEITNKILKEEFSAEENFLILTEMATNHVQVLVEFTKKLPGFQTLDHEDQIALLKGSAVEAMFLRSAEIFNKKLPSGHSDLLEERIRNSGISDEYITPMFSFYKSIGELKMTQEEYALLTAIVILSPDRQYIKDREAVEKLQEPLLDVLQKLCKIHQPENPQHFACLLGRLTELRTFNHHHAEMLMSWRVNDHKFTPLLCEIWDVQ
Chain of Aryl hydrocarbon receptor (Homo sapiens) (P35869 whole entry, looked up): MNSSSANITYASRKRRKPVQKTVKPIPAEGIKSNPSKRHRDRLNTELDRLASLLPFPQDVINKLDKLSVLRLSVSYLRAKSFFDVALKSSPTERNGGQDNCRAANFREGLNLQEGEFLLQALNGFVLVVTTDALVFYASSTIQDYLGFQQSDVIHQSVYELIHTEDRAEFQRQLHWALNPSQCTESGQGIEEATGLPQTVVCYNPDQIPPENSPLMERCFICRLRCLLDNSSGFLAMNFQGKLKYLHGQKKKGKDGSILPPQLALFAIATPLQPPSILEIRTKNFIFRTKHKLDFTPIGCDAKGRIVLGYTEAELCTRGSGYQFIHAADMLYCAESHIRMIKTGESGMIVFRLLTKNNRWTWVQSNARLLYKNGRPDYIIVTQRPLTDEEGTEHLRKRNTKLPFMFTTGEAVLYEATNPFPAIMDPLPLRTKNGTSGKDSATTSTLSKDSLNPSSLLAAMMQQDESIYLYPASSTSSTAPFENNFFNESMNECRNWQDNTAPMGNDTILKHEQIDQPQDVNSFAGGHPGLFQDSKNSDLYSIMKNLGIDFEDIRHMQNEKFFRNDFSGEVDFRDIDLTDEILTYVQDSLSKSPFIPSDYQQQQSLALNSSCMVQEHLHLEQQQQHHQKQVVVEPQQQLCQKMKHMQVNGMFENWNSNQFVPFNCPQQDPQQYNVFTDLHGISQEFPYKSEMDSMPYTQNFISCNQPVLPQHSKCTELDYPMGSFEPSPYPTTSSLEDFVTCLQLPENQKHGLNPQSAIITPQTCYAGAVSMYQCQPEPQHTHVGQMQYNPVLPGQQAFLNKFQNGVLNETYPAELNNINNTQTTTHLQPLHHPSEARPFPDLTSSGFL
Chain of Vitamin D3 receptor (Homo sapiens) (P11473 whole entry, looked up): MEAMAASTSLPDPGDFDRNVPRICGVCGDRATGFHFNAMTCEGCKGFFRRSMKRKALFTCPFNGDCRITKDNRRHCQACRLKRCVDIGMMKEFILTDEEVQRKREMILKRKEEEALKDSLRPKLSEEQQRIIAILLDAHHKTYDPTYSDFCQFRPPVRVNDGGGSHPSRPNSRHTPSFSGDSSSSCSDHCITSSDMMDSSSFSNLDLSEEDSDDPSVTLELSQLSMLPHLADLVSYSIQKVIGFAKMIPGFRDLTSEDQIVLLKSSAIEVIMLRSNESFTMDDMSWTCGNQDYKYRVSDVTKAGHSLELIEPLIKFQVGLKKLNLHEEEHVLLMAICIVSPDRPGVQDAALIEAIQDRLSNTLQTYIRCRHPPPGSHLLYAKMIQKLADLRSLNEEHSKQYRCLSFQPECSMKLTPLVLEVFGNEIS
Chain of Peroxisome proliferator-activated receptor delta (Homo sapiens) (Q03181 whole entry, looked up): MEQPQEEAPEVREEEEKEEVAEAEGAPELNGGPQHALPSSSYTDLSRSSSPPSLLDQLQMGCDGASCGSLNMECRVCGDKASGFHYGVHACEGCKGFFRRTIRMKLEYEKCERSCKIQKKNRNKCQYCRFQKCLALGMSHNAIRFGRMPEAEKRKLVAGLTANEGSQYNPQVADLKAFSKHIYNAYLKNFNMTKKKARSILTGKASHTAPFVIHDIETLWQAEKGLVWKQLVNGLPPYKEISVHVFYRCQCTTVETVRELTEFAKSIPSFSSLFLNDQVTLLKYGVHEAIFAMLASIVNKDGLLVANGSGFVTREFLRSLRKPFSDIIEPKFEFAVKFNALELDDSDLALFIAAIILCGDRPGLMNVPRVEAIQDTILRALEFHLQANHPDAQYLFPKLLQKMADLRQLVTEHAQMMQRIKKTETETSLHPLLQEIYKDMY
Chain of Peroxisome proliferator-activated receptor gamma (Homo sapiens) (P37231 whole entry, looked up): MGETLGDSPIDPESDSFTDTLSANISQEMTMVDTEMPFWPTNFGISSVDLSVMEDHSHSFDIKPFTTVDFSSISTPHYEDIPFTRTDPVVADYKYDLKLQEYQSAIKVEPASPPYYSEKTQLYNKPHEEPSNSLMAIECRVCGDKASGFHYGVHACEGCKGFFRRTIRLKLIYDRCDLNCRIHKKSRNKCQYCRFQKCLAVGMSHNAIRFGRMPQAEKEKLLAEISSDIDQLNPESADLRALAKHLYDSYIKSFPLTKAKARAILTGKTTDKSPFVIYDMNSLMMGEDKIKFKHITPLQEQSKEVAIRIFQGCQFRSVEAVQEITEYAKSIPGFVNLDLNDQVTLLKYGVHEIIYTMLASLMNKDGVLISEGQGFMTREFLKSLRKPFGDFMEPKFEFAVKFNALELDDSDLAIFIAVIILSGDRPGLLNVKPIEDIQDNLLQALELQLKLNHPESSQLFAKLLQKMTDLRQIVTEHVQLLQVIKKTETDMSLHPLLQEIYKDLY

Cc1cccc(OCCOc2cccc(C)c2)c1
not listed: [16] | [17] | [18] | [19] | [20]
inactive: all other assays above

Nc1nc(CC(=O)O)cs1
not listed: [8] | [18] | [19] | [20]
inactive: all other assays above

Cc1cccc(Oc2ccccc2)c1
not listed: [8] | [12] | [18] | [19] | [20]
inactive: all other assays above

NCCCN(CCO)CCO
not listed: [6] | [18] | [19] | [20]
inactive: all other assays above

CCCOc1ccc2nc(NC(=O)OC)[nH]c2c1
not listed: [6] | [13] | [17] | [18] | [19] | [20]
inactive: all other assays above

Cc1cc(CC(=O)O)c(C)n1-c1ccc(Cl)cc1
not listed: [3] | [4] | [6] | [8] | [11] | [12] | [13]
inactive: all other assays above

COCCCCCCCCOCCC[Si](C)(O[Si](C)(C)C)O[Si](C)(C)C
active: [1] 30.6 µM | [8] 38.9 µM | [12] 15.5 µM
inactive: [18] | [3] | [11] | [19] | [15] | [16] | [17]

O=C(Cl)c1ccc([N+](=O)[O-])cc1
not listed: [8] | [11] | [16] | [17] | [18] | [19] | [20]
inactive: all other assays above

Oc1ccc(O)c2c(O)cccc12
active: [18] 12.1 µM
not listed: [3] | [4] | [6] | [9] | [12] | [17] | [19] | [20]
inactive: all other assays above

COCCOCCOCCOCCOC
not listed: [9] | [13] | [15] | [16] | [18] | [19] | [20]
inactive: all other assays above

Cc1ncsc1CCO
not listed: [3] | [4] | [5] | [17]
inactive: all other assays above

CCOc1ccc2[nH]cc(C(=O)NCc3ccccc3)c(=O)c2n1
active: [6] 15.4 µM
not listed: [14] | [17] | [18]
inactive: all other assays above

CCN(CC)CCOC(=O)C1(c2ccccc2)CCCC1
not listed: [7] | [8] | [12] | [16] | [17] | [18]
inactive: all other assays above

CCCCCCCCCCCCCCCCCBr
not listed: [8] | [9] | [11] | [13] | [18]
inactive: all other assays above

N#CCCNCCC#N
not listed: [17] | [18] | [19] | [20]
inactive: all other assays above

CN1CCN(C2=Nc3cc(Cl)ccc3Nc3ccccc32)CC1
inactive: [1] | [18] | [5] | [7] | [8] | [9] | [19] | [14] | [20]

N=C(N=C(N)N)N1CCOCC1
inactive: [1] | [18] | [2] | [8] | [9] | [10] | [12] | [13] | [19] | [20] | [15]

Cc1c(Cn2ccnc2)c2ccccc2n1CCC(=O)O
not listed: [6] | [13] | [17] | [18] | [19] | [20]
inactive: all other assays above

O=C(CCN1CCN2CCCC2C1)N1c2ccccc2Sc2ccc(Cl)cc21 (stereo not given)
inactive: [1] | [3] | [5] | [7] | [8] | [9] | [10] | [15] | [16] | [17]
active: [2] 23.7 µM
